Tg IFNy HTS = T. gondii growth inhibition under IFN-gamma. Toxoplasma gondii growth in IFN-gamma-treated host cells; active compounds read low. activity change, negative = inhibition, % (concentration not given with the values). 69,000 compounds, 3.8% hits. AID 1259416; in the data active = activity change below about -70%, passing the limit was not always enough;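 also: host cells are HeLa cells infected with Toxoplasma gondii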
The depositor's hits bear a star; i = inactive. The sample as a whole holds a higher share of hits than the screen did.

SMILES | Tg IFNy HTS
CCOc1ccccc1NC(=O)Cn1c(=O)cc(C(=O)N2CCCCC2)c2ccccc21 | -34.1
CN1CC2(CCCN(Cc3ccsc3)CC2)OC1=O (configuration not stated) | -11.6
COc1ccc2[nH]nc(C(=O)N3C[C@H]4CC=C(C)C[C@H]4C3)c2c1 | -41.5
COc1ccc(S(=O)(=O)Nc2cncc(C(=O)Nc3ccc(F)cc3F)c2)cc1OC | 35.2
CC1(C(=O)NCc2ccc(F)cc2F)CCN(C(=O)c2ccc(F)cc2)CC1 | 13.5
CC(C)Cc1nc(CN(C)Cc2ncc[nH]2)no1 | 8.6
Cn1cc(N2C[C@@H]3CN(c4ccccn4)C[C@H]3C2=O)cn1 | -87.1*
Cc1nn(Cc2nc(-c3ccc(NC(=O)c4ccc(F)cc4)cc3)oc2C)c(C)c1C | 111.5
CCn1c(=O)/c(=C2/Sc3ccc(OC)cc3N2C)s/c1=C1/C(=O)N(C)C(=S)N1C | -77.8*
CCOc1ncccc1-c1cncnc1 | -2.6
COc1cc(NCCCc2csc(N)n2)ncn1 | -0.1
C(=C\c1cccc(N2CCNCC2)c1)/c1ccccc1 | 2.7
Cc1cccc(Nc2nc(C(=O)N3CCc4ccccc43)nc3ccccc23)c1 | -53.5
Cc1cccc(-n2cc(CN(C)Cc3ccno3)c(-c3cccc(F)c3)n2)c1 | 8.8
CC1=C(C(=O)Nc2ccc(C)c(Cl)c2)C2(CCN(C(C)C)CC2)OC1=O | 20.8
Cc1ccsc1CN(C)C(=O)c1n[nH]c2ccccc12 | 37.3
COc1cccc2c1C(=O)c1c(O)c3c(c(O)c1C2=O)C[C@@](O)(C(C)=O)C[C@@H]3OC1CC(N)C(O)C(C)O1 (some centres not stated) | -75.4*
COc1cccc(S(=O)(=O)N(C)C[C@H]2OCc3ccccc3-c3c(n(C)c4ccccc34)C(=O)N([C@@H](C)CO)C[C@H]2C)c1 | -72.3*
Cc1ccccc1SC1CCN(C(=O)Cc2nn[nH]n2)CC1 | -4.3
COc1ccc2c(c1)CCc1c-2nc2ccccc2c1N1CCOCC1 | -98.4*
C=CC(=O)Nc1cc2c(Nc3ccc(F)c(Cl)c3)ncnc2cc1OCCCN1CCOCC1 | -4.2
Cc1noc(C)c1NC(=O)Nc1ccc2c(c1)C(=O)N([C@@H](C)CO)C[C@@H](C)[C@@H](CN(C)S(=O)(=O)c1cccs1)OCCCC[C@H](C)O2 | i
COc1ccc(C(=O)N2CCC3(CC2)OC(C(N)=O)Cn2ccnc23)cc1 (configuration not stated) | 0.4
CC(C)C[C@@H](C=O)NC(=O)[C@H](CC(C)C)NC(=O)[C@H](CC(C)C)NC(=O)OCc1ccccc1 | -81.5*
CC(=O)N[C@@H](Cc1cnc[nH]1)C(=O)N1C[C@@H]2C3CCC(CC3)[C@@H]2C1 | 5.2
SMILES | Tg IFNy HTS
CC(C)C1COC2(CCN(Cc3cnn(C)c3)C2)C1 (configuration not stated) | -5.5
COCC1CN(C(=O)c2ccoc2)Cc2ncn(CC3CC3)c21 (configuration not stated) | -34.0
Cc1cnc(N2C[C@H](NC(=O)c3nccn3C)[C@@H]3OCCC[C@@H]32)nc1 | 64.9
C(=C\c1ccccc1)/CN1CCN(C(c2ccccc2)c2ccccc2)CC1 | 13.7
CN(C(=O)CCNS(C)(=O)=O)C1CCCCCC1 | -41.8
Cc1cc(Cl)ccc1OCCCC(=O)N1CCN(C)CC1 | 15.5
O=C(Cn1ncc2c(N3CCCCCC3)ncnc21)NCc1ccc2c(c1)OCO2 | -96.5*
CNC(=S)N1N=C(c2c(-c3ccccc3)c3cc(Cl)ccc3[nH]c2=O)CC1c1ccccc1OC (configuration not stated) | -39.6
COc1ccc(S(=O)(=O)NCCc2sc(-c3cccc(F)c3)nc2C)cc1F | 37.1
COC(=O)c1cccnc1NCC1CNCCOC1 (configuration not stated) | 7.9
CNC(=O)CN1CCC(Oc2cc3c(Nc4cccc(Cl)c4F)ncnc3cc2OC)CC1 | -66.3
COc1ccc(NC(=O)c2nnn(Cc3nc(-c4ccccc4)oc3C)c2C)cc1 | -94.2*
COc1ccc(NC(=O)CSc2nc3ccc(C)cc3cc2C#N)cc1 | 92.9
Cc1ccc(CNC(=O)c2ccc(-c3nc(CN4CCc5ccccc54)c(C)o3)cc2)o1 | 142.7
CCN(CC)CCOC(=O)C1(C2CCCCC2)CCCCC1 | -9.9
C#C[C@]1(O)CCC2C3CCc4cc(OC)ccc4C3CC[C@@]21C (some centres not stated) | 5.5
O=C(c1ccco1)N1CCC(c2nc3ccc(N4CCOCC4)cn3n2)CC1 | -6.9
Cc1ccc(C(=O)N2CCc3c([nH]c4ccccc34)C2c2ccc(C)cc2)cc1 (configuration not stated) | i
Cc1cccc(S(=O)(=O)N2CC[C@@H]3[C@@H](CO)Nc4ccc(-c5ccccc5F)cc4[C@@H]32)c1 | -48.1
Cc1nn(Cc2nc(-c3ccc(NC(=O)c4ccc(C#N)cc4)cc3)oc2C)c(C)c1C | 183.9
Cn1c(SCC(=O)c2ccc3c(c2)OCCO3)nnc1-c1ccc2ccccc2c1 | -95.3*
Cc1nc(-c2ccccc2)sc1-c1nc(-c2ccc(C(C)(C)C)cc2)no1 | -77.0*
Cc1cc(C)n(Cc2nc(-c3ccc(NC(=O)CCc4ccccc4)cc3)oc2C)n1 | -69.2
CCOCC1CN(C(=O)c2cc(C)on2)Cc2nccn2C1 (configuration not stated) | -6.9
Cc1cc(C)cc(C(=O)Nc2ccc(-c3nc(Cn4nc(C)cc4C)c(C)o3)cc2)c1 | -97.0*

High-throughput results: PubChem, Broad Institute
